According to PubChem BioAssay AID1851 (National Center for Advancing Translational Sciences (NCATS), 2009):
The campaign covered roughly 16,000 compounds. About 5,100 (32%) were called active. Another 25% or so got no clear call; they are omitted. Calls come from the whole dose curve; as a rule, active = well fitted curve in the direction sought with a large enough effect; inconclusive = small, poorly fitted or top-dose-only effect, or effect the other way; inactive = no such curve, though single readings can be large or run the other way. The list shows a part of the results.

Target: Cytochrome P450 3A4 (Homo sapiens) (UniProt P08684)
Sequence (P08684 whole entry, looked up): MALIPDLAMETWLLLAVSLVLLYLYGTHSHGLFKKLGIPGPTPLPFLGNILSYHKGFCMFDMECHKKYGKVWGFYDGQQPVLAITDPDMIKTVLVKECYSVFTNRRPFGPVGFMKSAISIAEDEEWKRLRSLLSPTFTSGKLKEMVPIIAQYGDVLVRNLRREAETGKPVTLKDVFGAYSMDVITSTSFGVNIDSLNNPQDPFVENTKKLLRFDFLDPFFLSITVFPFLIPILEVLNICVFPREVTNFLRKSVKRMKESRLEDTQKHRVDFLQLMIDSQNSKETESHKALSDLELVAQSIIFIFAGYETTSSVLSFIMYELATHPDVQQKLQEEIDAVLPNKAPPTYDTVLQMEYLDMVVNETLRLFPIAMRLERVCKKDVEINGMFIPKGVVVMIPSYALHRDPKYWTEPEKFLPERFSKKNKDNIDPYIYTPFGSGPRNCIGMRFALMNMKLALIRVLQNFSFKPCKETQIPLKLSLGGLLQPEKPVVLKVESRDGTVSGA
Experiment: Cytochrome panel assay with activity outcomes
Details: recombinant CYP, pro-luciferin dealkylation, luminescence, p450-cyp3a4; series mostly up to 57.1 µM
% is set by controls: 0 for no effect and ±100 for the full control effect.

AC50, active:
CN(C)c1ccc(-c2cc(N(C)Cc3ccco3)ncn2)cc1 12.6 µM, O=C(c1cnccn1)N1CCC[C@@]2(CCN(c3ccccn3)C2)C1 10 µM, COC1=C(OC)C(=O)c2ccccc2C1=O 20 µM, COc1ccccc1NC(=O)N1CCCC1C(=O)NCc1ccc2c(c1)OCO2 (configuration not stated) 0.355 µM, CCCNC(=O)N1N=C(c2ccc(N)cc2)c2cc3c(cc2[C@H]1C)OCO3 1.26 µM, CCOC(=O)N1CCN(C(=O)c2cc(-c3ccc(F)cc3)[nH]c2C)CC1 11.2 µM, CN(C)c1ccc(-c2cc(NCc3ccccc3)ncn2)cc1 15.8 µM, Cc1cccc(CNc2ncncc2-c2cccc(NS(C)(=O)=O)c2)c1 0.158 µM, N#Cc1ccc(CN2CC[C@@]3(CCCN(C(=O)c4cc(C(F)(F)F)cc(C(F)(F)F)c4)C3)C2)cc1 5.01 µM, COC(=O)C1=C(NC(=O)c2ccc(C)c(C)c2)CCS1 28.2 µM, CCC(=O)Nc1ccc(C(=O)CSc2nnc(-c3ccc(O)cc3)n2CC2CCCO2)cc1OC (configuration not stated) 14.1 µM, Cn1cc(-c2nc3cnc(N4CCNCC4)nc3n(CCc3ccccc3)c2=O)c2ccccc21 12.6 µM, O=C(OCc1nnc(-c2ccccc2)o1)c1ccc2c(c1)OCCO2 20 µM, C[C@@H](c1ccccc1)N1C(=O)[C@H]2[C@H]3[C@H](O)[C@H](O)C/C(=N/OC[C@@H](O)COCc4ccco4)[C@@H]3CC[C@@H]2C1=O 3.16 µM, Cc1cc(C)cc(NC(=O)CCc2nc3ccccc3[nH]2)c1 2.82 µM, C=CCn1c(SCC(=O)Nc2c(C)n(C)n(-c3ccccc3)c2=O)nc2sc(C)c(-c3ccccc3)c2c1=O 2.51 µM, C=CCOC(=O)C1=C(C)NC(SCC(=O)OCC)=C(C#N)C1c1ccc(C)cc1 (configuration not stated) 2.24 µM, CCNc1ncc2nc(CCc3ccccc3)c(=O)n(CCC#N)c2n1 15.8 µM, O=C(Nc1ncc(Cc2cc(Cl)ccc2Cl)s1)c1ccc([N+](=O)[O-])cc1 6.31 µM, CCC/C=C(\CCC)C(NP(=O)(c1ccccc1)c1ccccc1)c1ccc(C(F)(F)F)cc1 (configuration not stated) 3.16 µM, CCOCCCN1C(=O)CN(C2CCCCCC2)C(=O)C1c1ccc(OC)cc1 (configuration not stated) 12.6 µM, O=C(CSCc1c(Cl)cccc1Cl)NCc1cccnc1 3.16 µM, COc1ccccc1-c1nc(NCc2cnc(C)cn2)c2ccccc2n1 15.8 µM, CCNc1ncc2nc(-c3ccccc3)c(=O)n(Cc3cccc(OC)c3)c2n1 10 µM, CC(=O)Oc1ccc2ccccc2c1C(NC(=O)Cc1ccccc1)c1ccc(Cl)cc1 (configuration not stated) 8.91 µM, CCCCn1c(NCc2ccccc2NS(=O)(=O)c2ccc(C)cc2)nc2ccccc21 3.55 µM, COc1ccc(-c2nc3cnc(OC)nc3n(C)c2=O)cc1 25.1 µM, Cc1cc(NC(=O)c2ccccc2Cl)c(C(C)C)cc1O 25.1 µM, Cc1nc(SCC(=O)NCCc2ccc(Cl)cc2)nc(C)c1C 2 µM, COc1ccc(O[C@H]2C=C[C@@H](c3ccccc3)O[C@@H]2CO/N=C(\C)CCN2CCCCc3nc(C)c(C)cc32)cc1 3.98 µM, COCCn1c(C)cc2c(c1=O)C(c1ccccc1F)C(C#N)=C(N)O2 (configuration not stated) 5.62 µM, CCCCOC(=O)NS(=O)(=O)c1sc(CC(C)C)cc1-c1ccc(Cn2c(CC)nc3c(C)cc(C)nc32)cc1 3.16 µM, O=Nc1c(O)n(Cc2ccc(Cl)c(Cl)c2)c2ccccc12 14.1 µM, O=C(Nc1cccc(F)c1)N1CC[C@@]2(CCCN(S(=O)(=O)c3ccccc3)C2)C1 25.1 µM, c1ccc(-c2nc(CSc3n[nH]c(-c4cccs4)n3)cs2)cc1 6.31 µM, CSc1nc2c(c(=O)[nH]1)C(c1ccncc1)C(C(=O)OC(C)C)=C(C)N2 (configuration not stated) 1.26 µM, CCOC(=O)C1CCCN(C(=O)CCCOc2cc(=O)n(C)c3ccccc23)C1 (configuration not stated) 3.98 µM, COC(=O)c1c(-c2cc(OC)c(OC)c(OC)c2)c2ccc(OCc3ccccn3)cc2c(=O)n1-c1ccc(N)cc1 0.398 µM, Cc1cccc(CNc2cc(-c3ccc(N(C)C)cc3)ncn2)c1 6.31 µM, O=C(CS(=O)c1cccc(C(F)(F)F)c1)Nc1ccccc1Cl (configuration not stated) 7.94 µM, COc1ccc(OC)c(C2C3=C(COC3=O)Nc3cc4c(cc32)OCO4)c1 (configuration not stated) 7.08 µM

AC50, inactive:
O=C(c1cnccn1)N1CCC2(CCN(Cc3nccs3)CC2)CC1, O=C(/C=C/c1ccc(Cl)cc1)Nc1ccc(N2CCCCC2)cc1, CN(C)Cc1ccccc1-c1cc(NCc2ccccc2)ncn1, CCC1C(=O)N=C(SCC(=O)Nc2ccc(C(=O)OC)cc2)NC1=O (configuration not stated), FC(F)(F)c1ccccc1-c1cc(NCc2cccs2)ncn1, CN(C)CCn1nnnc1SCC1=C(C(=O)O)N2C(=O)[C@@H](NC(=O)Cc3csc(N)n3)[C@@H]2SC1, COc1ccc(OC)c(NC(=O)[C@H]2CC=CC[C@H]2C(=O)O)c1, CSc1ccccc1N1CCN(C(=O)Nc2ccc3c(c2)NC(=O)CO3)CC1, C(/C=C/c1ccco1)=N/N1CCN(c2ccccc2)CC1, N[C@H](CCC(=O)N[C@H](CSN=O)C(=O)NCC(=O)O)C(=O)O, Cc1cc(NC(=O)c2c([N+](=O)[O-])c(C)nn2C)no1, CCOC(=O)C(C)n1cnc2c(oc3ccccc32)c1=O (configuration not stated), CC(=O)N[C@@H](CC(=O)O)C(=O)O, CCOC(=O)N1CCN(C(=O)CNCc2cccs2)CC1, O=C(Nc1cnc2ccccc2c1)c1cccc(-n2cnnn2)c1, Cc1ncc2c(c1O)COP(=O)(O)OC2, CCCCCCCCCCCCC/C=C\[C@@H](O)[C@H](CO)NC(C)=O, Cc1ccc(OC(=O)N2CCOCC2)cc1, CN(C)c1ncc2nc(-c3ccc(Cl)cc3)c(=O)n(Cc3cccs3)c2n1, O=C(Cc1ccc(Cl)cc1)N1CCN(C(=O)c2ccco2)CC1, CSC(=NC#N)N1CCN(c2ccc(Cl)cc2)CC1, O=C(O)/C=C1\NC(=O)c2ccccc21, Cc1cc(C)n2nc(SCC(=O)N/N=C/c3ccccc3F)nc2n1, O=C(O)CONC(=O)c1cc(OCC(F)(F)F)ccc1OCC(F)(F)F, CCOC(=O)C(NC(C)=O)C(OC(C)=O)c1cccc(N(CCO)CCO)c1 (configuration not stated), CCOC(=O)C1=C2SCC(=O)N2C(N)=C(C#N)C1, CC(=O)N1CCC2(CC1)CN(c1ccccc1)C2, COc1ccc(NC(=O)CSC2=NC(=O)CC(C)=N2)cc1, CCOc1ccc(-n2c(SCC(=O)Nc3ccc4c(c3)OCCO4)nc3c(c2=O)SCC3)cc1, CC(C)NC(=O)N1CCC2(CC1)CCN(C(=O)c1cccn1C)CC2, Cc1ccc(C(=O)N2CCN(c3cc(=O)[nH]nc3-c3ccccc3)CC2)cc1, O=C(Nc1ccccc1)N1CC2(CCN(C(=O)c3ccco3)CC2)C1, COCC(=O)Nc1c(I)c(C(=O)NC[C@@H](O)CO)c(I)c(C(=O)N(C)C[C@@H](O)CO)c1I, COCC(=O)N1CCC2(CC1)CN(C(=O)Nc1ccccc1)C2

activity, negative = inhibition, inactive:
Cc1cc(C(=O)N/N=C/c2cccc(OC(=O)c3ccco3)c2)n[nH]1 7.86% [at 2.29 µM], COc1ccc(COC(=O)N/N=C2/C[C@@H](O)[C@@H](O)[C@@H]3[C@@H]4C(=O)N(C(C)(C)C)C(=O)[C@H]4CC[C@@H]23)cc1 -13.5% [at 11.4 µM], Cc1ccc(NC(=O)c2ccccc2C(=O)O)cc1C -9.2% [at 11.4 µM], Cc1ccc(N=Nc2c(O)ccc3cc(S(=O)(=O)O)ccc23)cc1 -19% [at 11.4 µM], CS(=O)(=O)Nc1ccc(Nc2c3ccccc3nc3ccccc23)cc1 -25.8% [at 11.4 µM], CC[C@@]1([N+](=O)[O-])C[C@H]2C=C[C@@H]1C2 -4.49% [at 11.4 µM], C[N+](C)(C)c1ccc([C@H](N)C(=O)O)cc1 1.95% [at 11.4 µM], COc1nc(Oc2ccc(/C=N/O)cc2)nc(N(C)C)n1 -3.18% [at 2.29 µM], O=C(NCCOC12CC3CC(CC(C3)C1)C2)c1cccc(Br)c1 -3.19% [at 2.29 µM], O=C(O)c1cc(-c2ccc(-c3ccc(-c4cc(C(=O)O)c5cc(Cl)ccc5n4)cc3)cc2)nc2ccc(Cl)cc12 24.9% [at 11.4 µM], CCOC(=O)C1C(=O)NC(C)C1c1ccccc1 (configuration not stated) 1.56% [at 2.29 µM], COc1cc(/C=C/C(=O)O)cc(S(=O)(=O)NCCCO)c1OC -24.1% [at 11.4 µM], Cc1cc2ccccc2c[n+]1CC(O)C[n+]1cc2ccccc2cc1C -6.74% [at 11.4 µM], COn1c(SC(C)C)nc2ccccc2c1=O 5.93% [at 11.4 µM], C[C@@H](CCC(=O)O)C(=O)O -7.96% [at 11.4 µM], COc1cc(O)c2c(O)c3c(c4c2c1[C@@]1(C4)C(C)=CCCC1(C)C)[C@H](O)[C@@]1(O)CC(=O)C(C(N)=O)=C(O)[C@]1(O)C3=O -13.9% [at 11.4 µM], C=CCN=C(NC#N)SCc1ccccc1 -3.62% [at 2.29 µM]
